Consider 28 molecules from PubChem BioAssay.

The assay is described as follows: compounds binding Alexa647 anti-His antibody – biochemical, small-molecule microarray, 635 nm fluorescence, artefact control for SMM control protein annotation, primary screen (AID 1128).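 Note: score merges feature fluorescence with signal-to-noise for each printed compound spot.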 The settings on record: higher = more signal.
Take `CC(C)NC(=O)[C@@H]1c2ccccc2C(=O)N(Cc2cc(C(F)(F)F)cc(C(F)(F)F)c2)[C@H]1c1ccc(CO)cc1`: the composite z-score amounted to 0.913. Then `O=C(CS)NCCCCCNC(=O)[C@@H]1C[C@@H]2C(=O)N3CCC[C@H]3C(=O)N2[C@@H]1c1ccc(O)cc1`, with 3.22; and `CCCCC=C[C@@H](NC(=O)CCc1ccccc1)c1ccccc1`, with 0.838; and `COCCOC(=O)N1C(=O)[C@@]2(c3cc(C#Cc4ccc(OC)cc4)ccc31)[C@H](C(=O)N1CCc3cc(OC)c(OC)cc3C1)[C@H]1C(=O)O[C@H](c3ccccc3)[C@H](c3ccccc3)N1[C@@H]2c1ccc(OCCO)cc1`, with 0.839.

On to `OCc1ccc(-c2cc[n+](Cc3cccc(OC(F)(F)F)c3)cc2)cc1`, for which the composite z-score was determined as 2.33. Then `O=C(Nc1cc(Br)ccc1C(=O)NCc1cccc(O)c1)c1ccccc1`, with 1.95; and `COC(=O)c1ccc(OC)c(/C=C\CC(CCc2ccccc2)OC(C)=O)c1` (stereo not drawn), with -0.281; and `O=C1C[C@@](C(=O)O)(c2ccc([N+](=O)[O-])cc2)[C@@H](c2ccc(CO)cc2)N1CC12CC3CC(CC(C3)C1)C2`, with 1.2. Molecule `CO[C@H]1O[C@H](CO)[C@@H](OC(=O)Nc2cccc(F)c2)[C@H](OC(=O)Nc2ccc3c(c2)OCO3)[C@H]1OC(=O)Nc1ccc2c(c1)OCO2` displayed a composite z-score of 1.62.

Regarding `COc1ccc([Si](C)(C)[C@H]2[C@H](CCO)O[C@@]3(C(=O)N(Cc4cccc(N5CCOC5=O)c4)c4ccccc43)[C@@H]2C)cc1`, the composite z-score was found to be 0.56. Then `COC(=O)C(CC#Cc1ccc2c(c1)[C@]1(C(=O)N2)[C@H](c2ccccc2OCCO)N2[C@H](c3ccccc3)[C@H](c3ccccc3)OC(=O)[C@H]2[C@@H]1C(=O)Nc1nc2ccccc2s1)C(=O)OC`, with 0.35. The value for `CCOC(=O)C[C@H]1[C@H](OC(=O)Cc2ccc3c(c2)OCO3)[C@@H](NC(=O)c2ccccc2)c2cc(OCCCO)ccc2N1C(=O)c1ccc2ccccc2n1` was 0.0936; that for `Cc1ccc(S[C@]2(C(=O)NCc3ccccc3)CC(=O)N(C3Cc4ccccc4C3)[C@@H]2c2ccc(CO)cc2I)cc1` was -1.12. Then `CC(C)C(CO)N1C(=O)[C@@H]2[C@H]3C(=O)OCC=C[C@H]3OC23C=CCN(CCN2CCOCC2)C(=O)[C@@H]13` (stereo partly drawn), with 0.108; and `C=CCOC(=O)[C@@H]1[C@H]2C(=O)O[C@H](c3ccccc3)[C@H](c3ccccc3)N2[C@H](c2ccc(OCCOC(=O)[C@H]3C[C@H]4C(=O)N[C@@H](Cc5ccccc5)C(=O)N4[C@H]3c3cccc(OCCO)c3)cc2)[C@@]12C(=O)Nc1ccc(I)cc12`, with 1.51. The molecule `CCOC(=O)C[C@H]1[C@H](OC(=O)c2ccccc2-c2ccccc2)[C@@H](NC(=O)c2ccccc2)c2cc(OCCCO)ccc2N1C(=O)Cc1ccc(OC)cc1` came in with a composite z-score of -0.277. The value for `NCCCCCCNC(=O)[C@H]1C[C@H]2C(=O)N3CCC[C@H]3C(=O)N2[C@H]1c1ccc(O)cc1` was 2.79. Then `COC(=O)[C@@]1(Cc2ccc(F)cc2)[C@H]2c3cc(C(=O)N4CCCC4)n(Cc4ccccc4)c3C[C@H]2CN1C(=O)c1ccccc1`, with 1.66; and `COC(=O)[C@@]1(Cc2ccccc2)[C@H]2c3cc(C(=O)N(C)C)n(Cc4ccccn4)c3C[C@H]2CN1C(=O)c1ccccc1`, with 1.54. The value for `O=C1c2ccccc2[C@](Cc2ccccc2I)(C(=O)NCC(F)(F)F)[C@H](c2ccc(CO)cc2)N1Cc1ccccc1` was 0.0638.

`O=C1NC(=O)C2C1C=CC(C(O)c1ccc3c(c1)OCO3)N2Nc1ccc(Cl)cc1Cl` (stereo not drawn) displayed a composite z-score of 1.24. The value for `COCCOC(=O)N1C(=O)[C@@]2(c3cc(C#CCCO)ccc31)[C@H](c1ccc(OCCO)cc1)N1[C@H](c3ccccc3)[C@H](c3ccccc3)OC(=O)[C@H]1[C@@H]2C(=O)N1CCc2cc(OC)c(OC)cc2C1` was 1.2; that for `CC(C)c1ccc(NN2C(C(O)c3cccs3)C=CC3C(=O)N(c4ccccc4)C(=O)C32)cc1` (stereo not drawn) was 0.548; that for `C#CCNS(=O)(=O)N(C)C` was 0.446. The molecule `C=CC[C@]1(C(=O)N(C)C)N=C(c2ccc(OCCCO)cc2)O[C@H]1c1ccccc1` registered a composite z-score of 0.661. The value for `C[C@@H]1ON(c2ccccc2)[C@H](c2ccccc2)[C@H]1C(=O)N1C(=O)OC[C@H]1Cc1ccccc1` was 0.39; that for `COc1ccc([Si](C)(C)[C@H]2[C@H](CC(=O)N3CCC[C@H]3CO)O[C@@]3(C(=O)N(Cc4ccc(N5C(=O)c6cccc7cccc5c67)cc4)c4ccccc43)[C@@H]2C)cc1` was 1.7. The value for `COCC1=C([C@H](O)CCc2ccccc2)[C@H](CO)[C@@H]2C(=O)N(C)C(=O)[C@@H]2C1` was -0.0971.
